Screening results as filed in PubChem.
NFkB SMM = binders of NF-kB p50 subunit, primary screen, biochemical, small molecule microarray, anti-His fluorescence. calls only. anti-His fluorescence binding. 1.3% of 17,000 active. Nuclear factor NF-kappa-B p105 subunit (Homo sapiens), P19838;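 active = spot fluorescence over background significantly raised, with a chance value under 7% in all four replicate spots of the compound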;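 note: probe protein is his-tagged human p50 processed subunit at 1 µg/ml; raw spot fluorescence signals with no normalization applied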
c-Myc SMM = binders of human c-Myc, primary screen, biochemical, small molecule microarray, anti-His fluorescence | Myc proto-oncogene protein (Homo sapiens), P01106 | His-c-Myc binding | 1.5% of 17,000 active | AID 624141, 2012 | calls only;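 active = spot fluorescence over background with P-value below 7% in all four replicate spots, showing protein binding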;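 note: score is binary with 100 for all four spots passing and 0 otherwise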
mut p53 react = mutant p53 pathway re-activators, primary screen, cell-based, SW480, luciferase, single point, HTS; activation, % at 9.98 µM; SW480 PUMA-promoter luciferase, p53 mutant reactivation; 1.5% of 28,000 active; AID 624151, 2012; in the data active = activation above about 52%
mut p53 SMM = binders of human mutant p53, primary screen, biochemical, small molecule microarray, anti-GST fluorescence. mutant tumor protein p53 (GST-tagged), Homo sapiens. small molecule microarray binding. calls only. 0.4% of 17,000 active. AID 624136, 2012;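 active = compounds whose four printed spots each glow above background more than chance allows, each with a p-value under 7%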
STAT3 SMM = STAT3 binders, primary screen, biochemical, small molecule microarray, single point, set 2. 0.2% of 17,000 active. His-STAT3 binding, anti-His fluorescence. Signal transducer and activator of transcription 3 (Homo sapiens), P40763. AID 624138, 2012. calls only;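 active = compounds whose four printed spots each show fluorescence over background unusually high for their array block, chance value under 7%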
* marks the source's active call; other numbers are inactive results; i = inactive; . = no result shown; + = active, no number. This is a sample that favours compounds with a hit; in the whole collection about 2.6% have one here.

SMILES | NFkB SMM | c-Myc SMM | mut p53 react | mut p53 SMM | STAT3 SMM
Cc1ccc(N2C(=O)C3C4C=CC(CNC(=S)Nc5ccc(Br)cc5)(O4)C3C2=O)cc1 (stereo not drawn) | . | . | 6 | . | .
Cc1ccc(-c2nnc(SCC(=O)Nc3ccccc3F)n2C)cc1 | . | . | 60* | . | .
COc1ccc(OCC(=O)Nc2cc(-c3nc4ccccc4s3)ccc2C)cc1 | . | . | 30 | . | .
COc1ccc(C(=O)Nc2sc3c(c2C(=O)NC2CCS(=O)(=O)C2)CCCC3)cc1OC (stereo not drawn) | i | i | -5 | i | i
Cc1cc(C)cc(C(=O)N(C)C(Cc2ccc(-c3ccccc3)cc2)C(=O)NC(Cc2c[nH]c3ccccc23)C(=O)O)c1 (stereo not drawn) | i | i | -11 | i | i
CC(C)NC(=O)N(C)C[C@@H]1OCCCC[C@H](C)Oc2ccc(NC(=O)Nc3ccc(C(F)(F)F)cc3)cc2C(=O)N([C@@H](C)CO)C[C@@H]1C | + | + | -54 | i | i
CC(NC(=O)c1ccccc1N)C(N)=O (stereo not drawn) | i | i | -1 | i | i
Cc1noc(C)c1S(=O)(=O)N(C)C[C@@H]1OCCCC[C@@H](C)Oc2ccc(N(C)C)cc2C(=O)N([C@@H](C)CO)C[C@@H]1C | i | i | -2 | i | i
C[C@@H]1CCCCO[C@H](CN(C)S(=O)(=O)c2ccccc2)[C@@H](C)CN([C@@H](C)CO)C(=O)c2cc(N(C)C)ccc2O1 | + | i | 8 | i | i
COc1ccc(S(=O)(=O)N(C)CC(=O)Nc2ccccc2)cc1Cl | i | i | 0 | i | i
CCOC(=O)CSc1nnc2c3ccccc3n(C)c2n1 | i | i | -5 | i | i
CC(=O)Nc1cccc(NC(=O)c2cc(-c3ccccn3)nc3ccc(Cl)cc23)c1 | i | i | -31 | i | i
COc1cccc2cc(C(=O)Nc3cccc(Cn4cccn4)c3)c(=O)oc12 | i | i | 57* | i | i
CC(C)NC(=O)N(C)C[C@@H]1OCCCC[C@@H](C)Oc2ccc(NC(=O)c3ccncc3)cc2C(=O)N([C@H](C)CO)C[C@@H]1C | i | i | 7 | i | i
Cc1cccc(NC(c2ccccc2[N+](=O)[O-])c2ccc3ccc(C)nc3c2O)n1 (stereo not drawn) | i | i | -45 | i | i
C[C@@H]1CN([C@H](C)CO)C(=O)Cc2cc(NS(=O)(=O)c3ccc(Cl)cc3)ccc2O[C@H]1CN(C)CC1CCCCC1 | i | + | 8 | i | i
CC(C)NC(=O)N(C)C[C@H]1OCCCC[C@H](C)Oc2ccc(NC(=O)Nc3ccc(C(F)(F)F)cc3)cc2C(=O)N([C@@H](C)CO)C[C@H]1C | + | + | -19 | i | i
CCCN(C)C[C@H]1OCCCC[C@H](C)Oc2ccc(NS(=O)(=O)c3ccc(OC)cc3)cc2C(=O)N([C@H](C)CO)C[C@H]1C | i | i | -12 | + | i
Cc1ccc(C)c(Cn2c(CCCO)nc3ccccc32)c1 | . | . | -7 | . | .
CNC(=O)CN(c1ccc(Br)cc1)S(=O)(=O)c1ccc(C)cc1 | . | . | -8 | . | .
N#Cc1c(NC(=O)CSc2n[nH]c(-c3ccc(Cl)cc3)n2)sc2c1CCCC2 | i | i | -4 | i | i
Cc1cc(=O)oc2cc(NC(=S)NCc3cccnc3)ccc12 | . | . | 75* | . | .
N#Cc1ccc(Oc2ccc(C(=O)OCc3cccc(C(=O)c4ccccc4)c3)cc2)cc1C#N | . | . | 8 | . | .
CC(=O)c1cccc(N(CC(=O)Nc2ccc(F)cc2F)S(C)(=O)=O)c1 | . | . | 60* | . | .
COc1ccc(OCC(=O)Nc2cccc(-c3nnc4c5ccccc5c(C)nn34)c2)cc1 | . | . | 101* | . | .
SMILES | NFkB SMM | c-Myc SMM | mut p53 react | mut p53 SMM | STAT3 SMM
Cc1ccc(-c2noc(CSc3nc(C)cc(C)n3)n2)cc1 | . | . | 63* | . | .
O=C(OCCSc1cnc2ccccc2n1)c1cc(Cl)cc(Cl)c1 | . | . | 2 | . | .
CS(=O)(=O)N(CC(=O)Nc1c(F)cccc1F)c1cc(Cl)c(Cl)cc1Cl | . | . | 3 | . | .
CC1CCc2c(sc3nc(SC(C)C(=O)Nc4ccccc4)nc(N)c23)C1 (stereo not drawn) | i | i | 118* | i | i
CC(C)NC(=O)N(C)C[C@H]1OCCCC[C@H](C)Oc2ccc(NC(=O)CCC(F)(F)F)cc2C(=O)N([C@H](C)CO)C[C@@H]1C | + | + | 17 | i | i
C[C@H](CO)N1C[C@H](C)[C@@H](CN(C)S(=O)(=O)c2ccc(F)cc2)OCCCC[C@H](C)Oc2ccc(NC(=O)Nc3ccc(C(F)(F)F)cc3)cc2C1=O | + | i | . | i | i
O=c1c(-c2ccc(O)cc2)coc2cc(O)cc(O)c12 | . | . | 53* | . | .
O=C(COc1ccc(I)cc1)Nc1cccc(-c2nnc(-c3ccco3)o2)c1 | . | . | 79* | . | .
COc1ccc(OCC(=O)Nc2sc3c(c2C#N)CCC3)cc1 | i | i | 94* | i | i
COc1cccc(C2C(C(=O)c3cc4ccccc4o3)C(=O)C(=O)N2c2nc(C)c(C)s2)c1OC (stereo not drawn) | . | . | 13 | . | .
COc1cccc(C(=O)NC(NCC2CCCO2)(C(F)(F)F)C(F)(F)F)c1 (stereo not drawn) | . | . | 3 | . | .
CCc1ccc(OCC(=O)Nc2ccccc2C(=O)OC)c(Br)c1 | . | . | 59* | . | .
c1cc(-c2nc(-c3ccc4c(c3)OCCCO4)cs2)ccc1-c1csnn1 | . | . | 46 | . | .
C/C=C/C/C=C/CCC(=O)[C@H]1O[C@H]1C(N)=O | + | i | 29 | i | i
O=C(O)CCn1nc(-c2ccc(F)cc2)ccc1=O | . | . | 11 | . | .
c1ccc(-c2cn3c4ccccc4n(CCN4CCOCC4)c3n2)cc1 | i | + | 11 | i | i
